SARS PLpro yeast = blocks SARS-CoV papain-like protease in a yeast assay. actives 0.19% (n = 330,000). S. cerevisiae expressing SARS-CoV PLpro, growth rescue. Potency, µM (highest dose often 32.9 µM), inactives show top-dose activity, positive = growth rescue, hits mostly activators. AID 485353; calls by dose curve; further: 0% is about no effect; nearly all actives have a fitted effect of over 55% in size
AMA1-RON2 inh = inhibitors of Plasmodium falciparum AMA1-RON2 interaction | Potency, µM (doses to about 58.2 µM), inactives show at the top dose activity change, negative = inhibition, usual class: inhibitors | actives 0.2% (n = 360,000) | AlphaScreen AMA1-biotinylated RON2 peptide binding;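 further: 0% = vehicle wells and -100% = peptide control; nearly all actives have a fitted effect of over 45% in size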
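AMA1 (3D7) with his tag at 25 nM final met compounds first, then biotinylated RON2 peptide at 25 nM; detection used donor plus acceptor beads, 10 µg/mL apiece, read by AlphaScreen after 30 min at room temperature.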
Pf growth 96h = P. falciparum growth inhibition at 96 hour, primary screen for plastid delayed-death inhibitors | P. falciparum luciferase reporter growth, 96 h | Potency, µM (titrated, usually from 28.7 µM), for the others: at the highest dose activity change, negative = inhibition, usual class: inhibitors | actives 6.9% (n = 320,000) | AID 504834; further: on the % scale 0 is the no-effect control and ±100 the full control effect
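Two parasite generations (96 h, 37 C, 5% CO2) of compound exposure in infected erythrocytes (0.05% parasitemia, 2% hematocrit). Luciferase-reporter P. falciparum; decreased luminescence indicates inhibited growth, aimed at apicoplast-acting delayed death.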
Pf growth 48h = P. falciparum growth inhibition at 48 hours (one generation); actives 5.9% (n = 310,000); Potency, µM (top dose mostly 28.7 µM), inactives show at the top dose activity change, negative = inhibition, usual class: inhibitors; P. falciparum luciferase growth in erythrocytes, 48 h; AID 504832; further: on the % scale 0 is the no-effect control and ±100 the full control effect
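Compounds are pin-transferred into medium, infected erythrocytes (2% hematocrit, 0.1% parasitemia final) are added, and plates sit one parasite generation at 37 C in 5% CO2. Detection reagent is then added and luminescence measured.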
The depositor's hits bear a star; ? = inconclusive; . = no result given; [ ] = another dose, or the depositor's remark. Only some compounds are listed: those with a hit (about 9.4% of all), similar ones and a draw of the others. Unless noted, the call rests on the fitted dose curve; in most records, active means well fitted curve in the direction sought with a large enough effect; inconclusive means small, poorly fitted or top-dose-only effect, or another doubt; inactive means no such curve, though single readings can be large; an effect the other way counts as inactive or inconclusive. Potency means the concentration at half of the fitted maximal effect.

SMILES | SARS PLpro yeast | AMA1-RON2 inh | Pf growth 96h | Pf growth 48h
Cn1cnnc1SCC(=O)n1c2ccccc2c2ccccc21 | -19% | -2% | 17% | 1%
CC(=O)OC1(Cc2ccccc2)CN2CCC1c1ccccc12 (stereo not given) | ? | -2% | -21% | 6%
COc1ccccc1NS(=O)(=O)c1cccc(NC(=O)Nc2ccccc2)c1 | -3% | 4% | -5% | -1%
CCCCCC(=O)Nc1nc(C)c(-c2csc(Nc3cc(Cl)ccc3C)n2)s1 | 1% | -1% | ? | ?
CS(=O)(=O)Nc1ccc(C(=O)Nc2ccccc2-c2ccccc2)cc1 | 12% | -19% | 12µM* | ?
Cn1c(=O)c(NC2CCCCC2)c2c3c(cccc31)C(=O)c1ccccc1-2 | 1% | 50% | 0% | 13µM*
CC(OC(=O)c1ccc2ncsc2c1)C(=O)NCc1ccccc1 (stereo not given) | ? | . | -6% | 4%
COc1ccc(C2CC(c3ccccc3)=NN2C(=S)Nc2ccccc2)cc1 (stereo not given) | 3% | -26% | ? | ?
CC1CN(c2oc(-c3ccco3)nc2C#N)CC(C)O1 (stereo not given) | 4% | -6% | ? | 4%
O=c1c(Br)ccc(Br)cc1Br | . | -2% | . | .
COc1ccc(NS(=O)(=O)c2ccc3c(c2)NC(=O)CCS3)cc1Cl | 2% | 0% | 5.9µM* | -26%
CCCCn1c(CCC)nc([N+](=O)[O-])c1Sc1ccc(Cl)cn1 | 9% | -18% | 15µM* | 10µM*
CCCN1CCc2c(sc(NC(=O)c3ccc(S(=O)(=O)N4CCCC4)cc3)c2C(N)=O)C1 | -4% | 0% | ? | 9.3µM*
COc1ccc(N2CCN(C(c3nnnn3C3CCCC3)C(C)C)CC2)cc1 (stereo not given) | 0% | -4% | 40% | -11%
COc1cc(OC)cc(N(C(=O)C2COc3ccccc3O2)C(C(=O)NC2CCCCC2)c2ccc(O)cc2)c1 (stereo not given) | 3% | -3%[11.6 µM] | 7.4µM* | 13µM*
CCOc1ccccc1N(C(=O)CNS(=O)(=O)c1ccccc1)C(CC)C(=O)NCc1ccco1 (stereo not given) | 0% | -17% | 7.4µM* | .
OC(CNc1nc2ccccc2s1)c1ccccc1 (stereo not given) | -7% | 15% | -29% | 13µM*
Cc1cc(C)cc(NC(=O)Nc2cccc(S(N)(=O)=O)c2)c1 | 1% | -10% | 43% | ?
COc1ccc(C2C(C#N)=C(N)Oc3n[nH]c(C)c32)cc1Cn1nc(C)c([N+](=O)[O-])c1C (stereo not given) | 0% | -1% | ? | -14%
COC(=O)c1cc(NC(=O)c2cc(-c3ccc(OC)cc3)oc2C(F)(F)F)ccc1N1CCOCC1 | -1% | -12% | 9.3µM* | 8.3µM*
CN1CCN(S(=O)(=O)c2ccc3c(c2)NC(=O)C2CCCN32)CC1 (stereo not given) | 2% | 0% | ? | -6%
O=C(Nc1ccc2c(c1)OCO2)c1ccc2nc[nH]c2c1 | -10% | 4% | 40% | .
COc1ccc(/C=C/C(=O)O)cc1S(=O)(=O)N1CCCCC1 | 0% | 11% | 16% | 8%
CCN(CC)CCC#CC1(O)c2ccccc2-c2ccccc21 | 1% | -4% | 3.3µM* | -10%
CCCNC(=O)CSc1nc2ccccc2c(=O)n1CCC | -2% | -10% | -23% | 11%
SMILES | SARS PLpro yeast | AMA1-RON2 inh | Pf growth 96h | Pf growth 48h
CCC1=C(OC(=O)N(CC)CC)N2C(=O)OC(=NCCc3c[nH]c4ccccc34)[C@]2(C)[C@H]2C1=CC[C@H]1C(=O)N(C)C(=O)[C@H]12 | -1% | -22% | ? | 10µM*
COc1ccc(CNc2nc3c(c(=O)n(Cc4ccc(Cl)cc4)c(=O)n3C)n2C)cc1 | 4% | -16% | ? | 2.6µM*
COc1ccc(CCNC(=O)CC2Nc3cc(C)c(C)cc3NC2=O)cc1OC (stereo not given) | -7% | -2% | . | 13µM*
Cc1cc(C(C#N)c2ccccc2F)n2ncnc2n1 (stereo not given) | 1% | -12% | 20% | 24%
CN(C(=O)COc1coc(CN2CCN(c3ccccc3)CC2)cc1=O)c1ccccc1 | 0% | 9% | 13µM* | -13%
Cc1cc(NC(=O)CSc2nnc(NC(=O)C3CC(=O)N(c4ccccc4)C3)s2)no1 (stereo not given) | 11% | 22% | -1% | 14%
Cn1c(SCC(=O)c2ccccc2)nnc1C1COc2ccccc2O1 (stereo not given) | 0% | 12% | -5% | 16%
COc1cc(O)c(C(CCN2CCOCC2)c2ccc(N(C)C)cc2)c(OC)c1 (stereo not given) | 1% | 20µM* | 7.4µM* | 4.7µM*
COc1cn(-c2ccccc2)nc1C(=O)NCc1ccc(C)cc1 | -9% | 7% | 8.3µM* | ?
Cc1cc2nc(Sc3c([N+](=O)[O-])nc(C)n3Cc3ccccc3)[nH]c2cc1C | 9% | -16% | ? | 10µM*
Cc1ccc(S(=O)(=O)Cc2ccc(C(=O)N3CCCC3)o2)cc1 | 4% | 0% | -23% | .
CC(C)=CC(=O)N1CCCC(N2CCN(c3ccccc3C)CC2)C1 (stereo not given) | -1% | -3% | ? | ?
Cc1ccc(S(=O)(=O)N2C[C@H]3C(=O)C[C@@H](c4ccccc4F)N(S(=O)(=O)c4ccc(C)cc4)[C@H]3C[C@H]2c2cccc3ccccc23)cc1 | . | 11% | . | .
Cc1cn([C@H]2C[C@H](O)[C@@H](CCC(=O)NCc3ccc4c(c3)OCO4)O2)c(=O)[nH]c1=O | . | 18% | . | .
COc1cc(-c2nc(-c3cccc(C)c3)no2)cc(OC)c1OC | -49% | 13% | . | -17%
O=C(CCCOc1ccccc1)NC1CCCc2ccccc21 (stereo not given) | 19% | -2% | 43% | -2%
Cc1sc2ccc3sccc3c2[n+]1C | -1% | 9% | 15µM* | -4%
CCCS(=O)(=O)c1nc(S(=O)(=O)c2ccc(C)cc2)c(N2CCC(O)CC2)s1 | 0% | 7% | -10% | -6%
CCc1ccc(NC(=O)CSc2nc3n[nH]c(C)c3c(=N)n2-c2cccc(OC)c2)cc1 | 13% | 21% | ? | ?
CCCCCSc1nc(N2CCOCC2)c2c(c1C#N)CC(C)(C)OC2 | -1% | -6% | ? | 9.3µM*
CCCCc1c(-c2cccc(Cl)c2)ncn1CCc1ccccc1OC | . | -12% | . | .
O=C1c2cc(F)ccc2-n2c1nc1ccccc1c2=O | -3% | 5% | 0.029µM* | 0.033µM*
COc1ccc(C(=O)Nc2cccc(-c3csc(C)n3)c2)cc1S(=O)(=O)N1CCCC1 | 2% | -1% | 13µM* | 12µM*
COc1ccc(C2=NN(c3nc4ccccc4s3)C(=O)/C2=C\N(C)C)cc1 | -2% | 83% | 49% | 3%
COC(=O)C1CCN(C2=C(NS(=O)(=O)c3ccc(Cl)cc3)C(=O)c3ccccc3C2=O)CC1 | -5% | 20µM* | ? | ?
SMILES | SARS PLpro yeast | AMA1-RON2 inh | Pf growth 96h | Pf growth 48h
CN1CCN(CC(=O)N2CCn3c4c(c5cc(C6CCCCC6)ccc53)CCCC42)CC1 (stereo not given) | -15% | ? | ? | 7.4µM*
COc1ccc(C(=O)Cn2ccsc2=NC(C)=O)cc1 | 7% | 1% | 90% | 43%
Oc1sc(C=Nc2ccc(F)cc2)c2ccccc12 | 3% | 28% | 3.3µM* | 4.7µM*
COc1ccc2[nH]c3c(=O)n(CCCCC(=O)NCCC(C)C)c(=S)[nH]c3c2c1 | 2% | 95% | 5.2µM* | ?
Cc1ccc(NC(=O)CC2Oc3ccc(C)cc3NC2=O)cc1 (stereo not given) | 11% | -6% | 305% | .
Cn1cc(CNCC2CCCO2)c(-c2ccc(Oc3ccccc3)cc2)n1 (stereo not given) | -2% | 24% | -27% | ?
